This is part of a sample that, as a whole, favours compounds with a hit. Of some 79,000 tested, about 15% had one in any assay. Active and inactive are the calls of the source. Cut-off read from the data, not from the text of the source: active = growth inhibition above about 70%; inactive = the rest.
Key:
[1] = NCI Yeast Anticancer Drug Screen. Data for the rad50 strain (AID 155);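 note: 0% = growth of vehicle-only cultures of the same strain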; settings: S. cerevisiae rad50 strain growth inhibition; at 50.0 µM; active compounds read high
How it was run: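 Vehicle-treated cultures provide the reference for the growth inhibition reported for compound-exposed, repair-deficient yeast.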

[2] = NCI Yeast Anticancer Drug Screen. Data for the mec2-1 strain (AID 157); settings: S. cerevisiae mec2-1 strain, at 50.0 µM, active compounds read high
How it was run: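 Growth inhibition is read against vehicle-treated controls after compound exposure of the mec2-1 yeast strain, which is defective in DNA damage repair or cell cycle control.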

[3] = NCI Yeast Anticancer Drug Screen. Data for the sgs1 mgt1 strain (AID 161);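 note: 0% = growth of cultures given vehicle only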; settings: S. cerevisiae sgs1 mgt1 strain, at 50.0 µM, active compounds read high
How it was run: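 Compounds are added to genetically altered yeast, and growth is compared with cultures given vehicle alone to give percent inhibition.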

[4] = NCI Yeast Anticancer Drug Screen. Data for the cln2 rad14 strain (AID 165);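 note: 0% = growth equal to vehicle treated cultures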; settings: S. cerevisiae cln2 rad14 strain, at 50.0 µM, active compounds read high
How it was run: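 Growth inhibition, relative to vehicle-treated controls, is the read-out. The test organism is a yeast strain with defined genetic alterations, cln2 rad14.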

[5] = NCI Yeast Anticancer Drug Screen. Data for the bub3 strain (AID 167); settings: S. cerevisiae bub3 mutant strain, at 50.0 µM, active compounds read high
How it was run: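 Mutant yeast screening strain plus compound; vehicle-treated cultures serve as the 0% inhibition reference.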

[6] = NCI Yeast Anticancer Drug Screen. Data for the mlh1 rad18 strain (AID 175); settings: S. cerevisiae mlh1 rad18 strain growth inhibition; at 50.0 µM; active compounds read high
How it was run: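 Cells of a genetically altered yeast strain, deficient in DNA damage repair, were treated with compound. Their growth was then compared with that of vehicle-treated cultures to give inhibition.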

Measured: growth inhibition

COC(=O)c1nc(N)nc(C(=O)OC)c1C(=O)c1ccccn1
inactive: [1] -12.1% | [2] -19.2% | [3] 1.65% | [4] -20.2% | [5] -11.3% | [6] -1.75%

CCCOC(=O)C(OC(=O)c1ccccc1)C(OC(=O)c1ccccc1)C(=O)OCCC (stereo unspecified)
inactive: [1] -0.65% | [2] 0.1% | [3] -8% | [4] -10.9% | [5] 5.05% | [6] -3.7%

COc1cc(=O)n2c3ccccc3n(C)c2c1C#N
inactive: [1] -9.75% | [2] -16.9% | [3] -0.95% | [4] -0.25% | [5] -4.35% | [6] 41.8%

Cc1ccc(S(=O)(=O)N/N=C/C(C)(c2ccccc2)c2ccccc2)cc1
inactive: [2] 52% | [3] 69.3% | [4] 40.2% | [5] 15.8% | [6] 47.8%
active: [1] 70.9%

CCCC(O)C(C)(C)C (stereo unspecified)
inactive: [1] -35.7% | [2] -67.5% | [3] -51.6% | [4] -11.2% | [5] -43.5% | [6] -42%

Cc1ccc2nc[nH]c(=O)c2c1
inactive: [1] -1.1% | [2] 13.3% | [3] 7.85% | [4] -70.6% | [5] 19.4% | [6] -12.8%

CCOC1=CC(=O)C(=O)c2ccccc21
inactive: [1] -1.05% | [2] -10.2% | [3] -5.8% | [4] -17.7% | [5] -0.55% | [6] 10.3%

O=C(O)c1c(Br)c(Br)c(Br)c(Br)c1C(=O)Nc1cccc2c(O)cccc12
inactive: [1] 42.4% | [2] 24.9% | [3] 25.2% | [4] 14.4% | [5] 24.3% | [6] 44.9%

NCCCCN(CCCN)C(=O)c1ccccc1
inactive: [1] 5.5% | [2] -2.2% | [3] -17.8% | [4] 1.8% | [5] -14.3% | [6] -68.9%

Nc1nc(C(F)(F)F)nc(N)c1N
inactive: [1] 7.6% | [2] 11% | [3] 15.1% | [4] 3.2% | [5] -5.95% | [6] 14.6%

Cc1ccc(CN2CCCCC2)o1
inactive: [1] 16.6% | [2] 3.2% | [3] 0.2% | [4] 1.1% | [5] 2.05% | [6] 7.5%

CC(C)(O)C(Br)(Br)Br
inactive: [1] 0.2% | [2] 3.7% | [3] -22.4% | [4] -33% | [5] -21.9% | [6] 32.1%

FC(F)(F)C(Cl)=C(Cl)Cl
inactive: [1] -1.8% | [2] -38.5% | [3] 14.5% | [4] 20.1% | [5] -13.7% | [6] -1.75%

Cc1ccc(S(=O)(=O)OCC2=C(COS(=O)(=O)c3ccc(C)cc3)C3c4ccccc4C2c2ccccc23)cc1
inactive: [1] 31.3% | [2] 5.35% | [3] 1.55% | [4] -27.8% | [5] -1.35% | [6] 4.8%

C=C1OC(=O)C(N)=C1C(C)=O
inactive: [1] -2.65% | [2] 23.7% | [3] 9.05% | [4] -5.2% | [5] 3.9% | [6] 12.4%

C/C(CC(C)C)=N\NC(=O)Nc1ccccc1Cl
inactive: [1] 4.5% | [2] 5.7% | [3] -2.4% | [4] -3.85% | [5] 26.7% | [6] 6.35%

O=C(/C=C\c1ccccc1)OCC(=O)c1ccc(-c2ccccc2)cc1
inactive: [1] -20.1% | [2] -2.3% | [3] 1.9% | [4] -34.3% | [5] 1.1% | [6] 4.4%

COc1cc2c(cc1OCc1ccccc1)C(c1cc(OC)c(OC)c(OC)c1)=C1C(=O)OCC1C2 (stereo unspecified)
inactive: [1] 9.4% | [2] -1.1% | [3] -16.4% | [4] -7.2% | [5] -1.25% | [6] 1%

COc1ccc(N2C(=O)C3c4[nH]c5ccccc5c4C4CCCCCCCCCC4C3C2=O)cc1 (stereo unspecified)
inactive: [1] -6.15% | [2] -25.9% | [3] 0% | [4] -39.6% | [5] -15.3% | [6] -30.2%

Cc1cccc(-c2nnc3s/c(=C\c4ccc(N(C)C)cc4)c(=O)n23)c1
inactive: [1] -3.05% | [2] 8.15% | [3] 13.4% | [4] 13.8% | [5] 13.5% | [6] 16.4%

CCc1ccc(CC)c(OC)c1
inactive: [1] 16.6% | [2] -1.8% | [3] 0.4% | [4] -27.2% | [5] -11.1% | [6] 18.7%

N#C/C(=C/C=C/c1ccccc1)c1ccc([N+](=O)[O-])cc1
inactive: [1] 22% | [2] 23.4% | [3] 24.8% | [4] -8.2% | [5] 36.5% | [6] 18.9%

CC(=O)OCC1OC(c2ccccc2)C/C(=N/O)C1OC(C)=O (stereo unspecified)
active: [1] 90.8% | [2] 98.5% | [3] 97.8% | [4] 96.8% | [5] 87.8% | [6] 97.7%

COc1ccc2oc(=O)[nH]c2c1
inactive: [1] 5.3% | [2] -3.95% | [3] 9.9% | [4] 13.1% | [5] -6.9% | [6] -4.5%

O=C1c2cc3c(cc2C(=O)c2[nH]ncc21)OCO3
inactive: [1] 60.5% | [2] 30.4% | [3] 16.7% | [4] -20.2% | [5] 19.1% | [6] 17.2%

CCN(CC)c1nc(C(N)=O)c([N+](=O)[O-])c(N(CC)CC)n1
inactive: [1] -9.7% | [2] -3.4% | [3] 14.1% | [4] -14.2% | [5] -17.9% | [6] -0.5%

CC[N+](C)(CC)CCOC(=O)C(c1ccccc1)C(O)C1CC=CCC1 (stereo unspecified)
inactive: [1] 7.15% | [2] -6.3% | [3] -5.65% | [4] -30.6% | [5] -1.45% | [6] 2.3%

COc1ccc(C(Br)C(Br)C(=O)C(C)(C)C)cc1 (stereo unspecified)
inactive: [1] -2.95% | [2] 8.75% | [3] 6.2% | [4] -21.6% | [5] 31.6% | [6] 30.4%

CCC(/C=C/c1ccccc1)=N\NC(=O)c1ccc(Cl)cc1
inactive: [1] 16.2% | [2] 5.5% | [3] 7.5% | [4] 1.7% | [5] 19.9% | [6] 7.95%

CCOC1=NC(C)C(C)N1 (stereo unspecified)
inactive: [1] -5.1% | [2] -11.1% | [3] -13.4% | [4] 9.05% | [5] 6.25% | [6] -21.1%

COC(=O)c1nc2nnc(N)n2c(-c2ccc(Cl)cc2)c1C
inactive: [1] -6.3% | [2] 11.1% | [3] 7.25% | [4] -15.9% | [5] -4.35% | [6] 0.75%

CN(c1ccccc1)S(=O)(=O)c1cccc([N+](=O)[O-])c1
inactive: [1] -25.3% | [2] -44.5% | [3] 0% | [4] -9.5% | [5] 24.3% | [6] -1.55%

CN(C)c1ccc(C(=O)C2N=NCC2c2ccccc2)cc1 (stereo unspecified)
inactive: [1] 10.3% | [2] -1.3% | [3] 13% | [4] 7.3% | [5] 12.8% | [6] 17.2%

CCOC(=O)N1N=C(c2ccccc2)OC2(N3CCCC3)CCC(C(C)(C)C)CC12 (stereo unspecified)
inactive: [1] 11.1% | [2] 10.6% | [3] 9.4% | [4] -4.5% | [5] -4.25% | [6] 27.9%

CCOC(=O)CCCCCOC1CCCCO1 (stereo unspecified)
inactive: [1] 7.4% | [2] 18.2% | [3] 11.2% | [4] -0.1% | [5] -7.35% | [6] -10.5%

CSC1(C)C(=O)Nc2cc([N+](=O)[O-])ccc21 (stereo unspecified)
inactive: [1] 1.7% | [2] -11.1% | [3] 0.6% | [4] -14.2% | [5] -32.5% | [6] -5.55%

CCCNC1CC(n2cc(C)c(=O)[nH]c2=O)OC1CO (stereo unspecified)
inactive: [1] -11.4% | [2] -7.85% | [3] -25.3% | [4] -14.7% | [5] -31.8% | [6] -26.8%

CC(=O)Nc1ccc(Cc2cc([N+](=O)[O-])cc([N+](=O)[O-])c2)cc1
inactive: [1] -0.1% | [2] -14.6% | [3] 2.75% | [4] -50.9% | [5] 24.9% | [6] -18.6%

CCOc1nc(N)nc(C)c1N=Nc1ccccc1C
inactive: [1] 18.8% | [2] 18.1% | [3] 5.7% | [4] -12.5% | [5] 12.2% | [6] 15.7%

OCCCCCCCCCCCBr
inactive: [1] 28.4% | [2] 4.05% | [3] -3.1% | [4] -27.1% | [5] 9.4% | [6] 17.1%

O=c1[nH]c2c([N+](=O)[O-])cc(Cl)cc2nc1/C=C(\O)c1cccnc1
inactive: [1] 18.4% | [2] 0.7% | [3] 33.8% | [4] 36.2% | [5] 4.25% | [6] 45.1%
